# Sampled rows, rich in hits. Any-hit rate of the full collection: about 20%.
# Shiga inhibitor: A qHTS for Small Molecule Inhibitors of Shiga Toxin; Vero cells, Shiga toxin protein synthesis inhibition reporter; inhibition, % at 38.7 µM; 290,000 compounds, 9.2% hits; in the data active = inhibition mostly above about 28%, no sharp cut-off; inactive = mostly below about 43%; note: 0% is about no effect
# Pf growth 48h: Primary qHTS for delayed death inhibitors of the malarial parasite plastid, 48 hour incubation; P. falciparum luciferase growth in erythrocytes, 48 h; Potency, µM (doses to about 28.7 µM), for the others: at the top dose activity change, negative = inhibition, actives largely listed as inhibitors; 310,000 compounds, 5.9% hits; AID 504832, 2011; note: potency is the fitted concentration of half-maximal effect; % is set by controls: 0 for no effect and ±100 for the full control effect
#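 A one-generation exposure of luciferase-tagged malaria parasites in RPMI 1640/Albumax erythrocyte culture, 37 C and 5% CO2. Inhibition is inferred from decreased luminescence after adding detection reagent.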
# HCMV antiviral: qHTS Assay for inhibitors of the human cytomegalovirus (HCMV); HFF cells, HCMV-luciferase reporter, 72 h; stronger effect = lower value; activity change, negative = inhibition, % at 57.5 µM; 410,000 compounds, 4.5% hits; in the data active = activity change below about -60%; inconclusive = no clear call, values can overlap the other calls; inactive = above about -39%; note: % is set by controls: 0 for no effect and ±100 for the full control effect
#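 Inhibition of viral replication was scored as loss of reporter luminescence in HFFs infected with HCMV-luciferase (MOI 1 PFU/cell) for 72 h; compounds tested at 2 doses, normalized to buffer and Salinomycin controls.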
# Pf growth 96h: Primary qHTS for delayed death inhibitors of the malarial parasite plastid, 96 hour incubation | Potency, µM (doses to about 28.7 µM), without a hit: top-dose activity change, negative = inhibition, most hits filed as inhibitors | AID 504834, 2011 | 320,000 compounds, 6.9% hits | P. falciparum luciferase reporter growth, 96 h; note: potency is the fitted concentration of half-maximal effect; % is set by controls: 0 for no effect and ±100 for the full control effect
#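 Plates of compound plus infected erythrocytes (2% hematocrit, 0.05% parasitemia final) incubate 96 hours, 37 C, 5% CO2. Detection reagent added; reduced luminescence from the parasites' luciferase reporter flags inhibition.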
# Cycloheximide cs: Cycloheximide Counterscreen for Small Molecule Inhibitors of Shiga Toxin | cell reporter, cycloheximide protein synthesis inhibition counterscreen | max response, % | 300,000 compounds, 12% hits; in the data active = max response mostly above about 13%, no sharp cut-off; inactive = mostly below about 14%; note: read at 38.3 µM for the half of the compounds with a filed dose; 0% is about no effect
# Starred values were filed as active, the others as inactive; i = inactive; u = inconclusive; x = not tested or not shown; ! = a repeat was not active; [ ] = another dose, or the depositor's remark. Unless noted, calls come from the whole dose curve; as a rule, active = well fitted inhibition curve with a large enough effect; inconclusive = small, poorly fitted or top-dose-only effect, or another doubt; inactive = no such curve, though single readings can be large or run the other way.
SMILES,Shiga inhibitor,Pf growth 48h,HCMV antiviral,Pf growth 96h,Cycloheximide cs
O=C1[C@H]2[C@@H](c3ccc(F)cc3)N3C(=O)N(c4cccc(F)c4)C(=O)[C@@]3(Cc3ccc(Cl)cc3)[C@H]2C(=O)N1C1CCCCC1,x,14.7µM*,-21.1,8.28µM*,x
CN(C)NC(=S)Nc1cccc(Cl)c1,12.5,u,3.5,-15.6%,-0.5
O=C(CCS(=O)(=O)c1nc(-c2cccs2)cc(C(F)(F)F)n1)Nc1ccc(Br)cc1,x,x,-97.7*,x,x
O=C(OCc1ccccn1)c1ccc(COc2ccccc2Cl)o1,34.3,12.9%,-2.6,u,30.0*
Cc1nn(CCOc2cccc(Br)c2)c(C)c1[N+](=O)[O-],27.1,u,-25.3,62.1%[5.75 µM],1.7
CC(=O)c1c(C)[nH]c(C(=O)CN2CCN(S(=O)(=O)c3ccccc3[N+](=O)[O-])CC2)c1C,x,u,-31.8,10.4µM*,x
O=C(NCc1cccnc1)c1cc(C(=O)NCc2cccnc2)cc([N+](=O)[O-])c1,x,x,-5.3,x,x
CCOc1ccccc1C(=O)NC1CCN(CC(=O)Nc2cc(OC)ccc2OC)CC1,x,u,u,0.0%,-2.1
O=C(Nc1ccc(-c2nc3ccccc3c(=O)o2)cc1)c1ccco1,-4.9,4.7%,u,-15.7%,-3.5
Cc1ccc(NC(=O)c2cc(S(=O)(=O)N3CCCCC3)ccc2N2CCOCC2)c(C)c1,x,x,-15.6,x,x
Nc1cc(-c2cccc([N+](=O)[O-])c2)[nH]n1,2.5,12.8%,-23.8,56.0%,16.5*
CCCOc1ccc(-c2c(=O)n(OCC(=O)OCC)c3ccccc3[n+]2[O-])cc1,59.1*,20.0%,-3.7,5.5%,39.3*
O=C(CCN1C(=O)c2ccccc2C1=O)Nc1ccc(-c2cn3ccsc3n2)cc1,52.4*,6.4%,20.9,u,32.8*
CCOC(=O)c1cnc2ccc(OCC)cc2c1N1CCN(C)CC1,15.1,8.28µM*,13.9,0.0%,-0.6
CC(Oc1ccccc1)C(=O)Nc1nnc(S(=O)(=O)N2CCCCCC2)s1 (stereo not drawn),-0.3,17.3%,-69.2*!,3.9%,-1.3
CCCNC(=O)C1(C)CCCN(C/C=C/c2ccccc2)C1 (stereo not drawn),x,x,-30.0,x,x
CCCSCCCNC(=O)c1cc2n(n1)CCCN(Cc1ccc(C)cc1)C2=O,x,x,5.8,x,x
Cc1cccc(-c2noc(CCCC(=O)Nc3cccnc3)n2)c1,16.9,14.9%,-25.1,-5.8%,7.6
Cc1c(F)cccc1NC(=O)c1ccc2c(c1)CCN2S(C)(=O)=O,164.8*,u,13.7,2.9%,8.9*
COc1ccc(/C=C/C(=O)Oc2cccc(/C=N/NC(=O)c3cccc(F)c3)c2)cc1,128.8*,71.4%,74.2,230.7%,95.0*
CCO[C@@H]1OC(C(=O)N2CCN(Cc3ccc4c(c3)OCO4)CC2)=C[C@H](C)[C@H]1CCCO,13.3,u,-5.3,u,-2.2
O=C(CSc1nnc(COc2ccccc2)o1)Nc1ccc(F)cc1,-8.8,22.8%,-18.3,9.1%,-3.1
COc1ccc2c(c1)-c1c(sn(-c3ccc(OC)c(OC)c3)c1=S)C(C)(C)N2,-15.3,u,-5.0,10.4µM*,-2.4
COc1cc(SC)ccc1C(=O)NCC1CCCO1 (stereo not drawn),74.2,38.4%,97.4,x,24.3*
CN1C(N)=NC(=O)/C1=C/c1ccc(OC(F)(F)F)cc1,40.5*,-8.9%,-13.3,18.4%,32.5*
SMILES,Shiga inhibitor,Pf growth 48h,HCMV antiviral,Pf growth 96h,Cycloheximide cs
O=C(NCc1ccccc1Cl)c1ccc2nc(Cc3ccccc3)oc2c1,x,x,-9.5,x,x
CSc1nc(=O)c2c(n1C)NC(=O)CC2c1cc(F)cc(F)c1 (stereo not drawn),x,x,-1.0,x,x
COC(=O)Cc1c(C)c2ccc(OCC(C)=O)c(C)c2oc1=O,91.6*,171.1%,39.2,x,42.7*
CC(=O)/C(=C/N(C)C)C(=O)Nc1ccc(Cl)cc1Cl,15.9,2.1%,u,-7.7%,20.8
Cc1cccc(-c2nsc(SCC(=O)NCc3ccc4c(c3)OCO4)n2)c1,-11.4,20.2%,-29.5,49.3%,-1.7
CC(C)CN(C(=O)c1cc(Cl)nc2ccccc12)c1c(N)n(Cc2ccccc2)c(=O)[nH]c1=O,x,4.8%,-5.6,-9.8%,x
CCSCc1nnc(SCC(=O)Nc2cccc(C(C)=O)c2)n1C,-6.3,-6.8%,-30.7,20.5%,-0.8
O=C(c1ccccc1)c1cnc(Nc2ccccc2Cl)s1,89*,272%,x,340%,42*
CCOC(=O)[C@]12CCC=C1N(Cc1ccccc1)C(=O)[C@H](CC(=O)NCC1CCCCC1)C2,x,x,8.3,x,x
O=C1NC(=O)C(=Cc2cc3c(cc2[N+](=O)[O-])OCO3)C(=O)N1,-14.7,20.7%,-63.4*,0.1%,1.5
O=C(OCc1nnc(-c2ccc(Cl)cc2)o1)C12CC3CC(CC(O)(C3)C1)C2,118.3*,308.9%,-24.1,203.2%,38.8*
O=C(OCc1ccccc1Cl)c1ccc(-c2nnn(Cc3ccc(F)cc3)n2)cc1,x,x,-0.5,x,x
O=C(CCNc1ccc(Cl)cc1)c1cccs1,42.2*,43.2%,-25.4,u,32.3*
CC(/C=C/c1ccc2c(c1)OCO2)=N/NC(=O)c1ccncc1,11.7,-10.9%,u,-0.1%,-0.3
Cc1ccccc1CSc1nnc(-c2ccncc2)o1,39.1,-22.2%,37.8,29.0%,13.1*
Cc1cc(C(=O)CSc2nnc(N)s2)c(C)n1Cc1cccs1,83.0*,-35.1%,-33.8,-96.2%,57.4*
CCc1nnc(NC(=O)C2COc3ccccc3O2)s1 (stereo not drawn),42.2,114.0%,87.5,x,35.6*
CCOC(=O)Cc1csc(NC(=O)c2ccc(Cl)s2)n1,54.2*,x,16.2,25.1%,60.5*
COc1ccccc1N1CCN(c2ccc(-c3nc(-c4ccccc4)no3)cc2[N+](=O)[O-])CC1,x,x,17.8,x,x
COc1ccc(C2/C=C\CN(S(=O)(=O)c3ccc(C)cc3)[C@H](Cc3ccccc3)C(=O)N2Cc2ccc(F)cc2)cc1 (stereo partly drawn),15.7,4.15µM*,x,8.28µM*,9.5
O=C(NNc1ccccc1[N+](=O)[O-])Nc1ccccc1,-4.6,25.7%,50.5,x,14.9
Cc1cc(CNC(=O)COc2ccc(F)cc2Cl)cc(C)c1O,-4.7,-20.3%,-40.0,-14.2%,18.9
Cc1ccccc1-n1c(=O)/c(=C\c2ccco2)s/c1=C(/C#N)C(=O)Nc1ccccc1,-2.8,1.47µM*,-29.2,9.7%,8.0
Oc1ccccc1C=NNC(=S)NC1CC2C=CC1C2 (stereo not drawn),x,x,-70.6*,x,x
CCOc1ccc(-c2nc(S(=O)(=O)c3ccccc3)c(NCc3cccnc3)o2)cc1,-5.9,13.1µM*,5.6,x,-4.4

# Screening data (PubChem)
